Measured values reported in ChEMBL document CHEMBL4513216, “Probing the Open Global Health Chemical Diversity Library for Multistage-Active Starting Points for Next-Generation Antimalarials” (ACS Infect Dis, 2020).
Screen size: about 69,000 compounds; about 8,600 (12%) showed an effect of 50% or more. Only a selection was taken, and strong results are over-represented in it overall.

test system: Plasmodium berghei; assay: Screen against P. berghei liver stage (PbLuc), transformed with Luciferase, at 10uM; format: functional, HepG2; conditions: tested at 10 uM

Compound | INHIBITION
CN1CCc2ccc(NCc3cccs3)cc2C1=O | -99.6%
COCCNc1c(C#N)c2c(c3nncn13)CN(C)CC2 | 32.5%
CCS(=O)(=O)CC(=O)N1CCCC1c1noc(C2CC2)n1 (configuration not stated) | 13.9%
Cc1cc(CN(C2CC2)C(C)C(C)C)on1 (configuration not stated) | -21.8%
CN(C(=O)c1cccc(NCC(=O)O)c1)C(C1CC1)C1CC1 | 44.8%
CC[C@H](C)[C@@H](CO)NC(C)Cc1ccc(C)cc1 (some centres not stated) | 41.7%
CC(C)(O)CCc1ccc(C(=O)N2Cc3cnn(CCO)c3C2)cc1 | 73%
C=c1cc(C)oc1=C1NC(c2c(C)ncc3c2CCNC3)=NO1 | 49%
NC(=O)CN1CCCC(C(=O)N2CCC(O)(c3ccccc3)CC2)C1 (configuration not stated) | 58.3%
Cc1cc(CN2CCN(C(=O)NCc3ccco3)CC2)no1 | 31.2%
CN(C)C(=O)N1CCC2(CC1)CN(CC1CC1)CC21CCNC1=O (configuration not stated) | -63.9%
CC(C)CN(CC(O)c1ccc(F)cc1)C(=O)c1cnsn1 (configuration not stated) | -24.9%
CC(C)CN1CCC2(CCN(CC3CC3)CC2)C1=O | -7.24%
Nc1cc(N2CCCC(CO)(Cc3ccccc3F)C2)nc(N)n1 (configuration not stated) | 75.1%
CCN(CC)CCCNC(=O)Nc1c(C)cccc1C(C)C | 7.3%
CCOc1ccccc1CNC(=O)N1CCC(Cc2cnn(C)c2)C1 (configuration not stated) | -12.45%
O=C(NCCNc1ncccn1)C1CC(=O)N(Cc2ccccn2)C1 (configuration not stated) | 50.5%
CC(C)c1ccc(NC2CCCN(Cc3ccncc3)C2)cc1 (configuration not stated) | 70.3%
CNS(=O)(=O)CC(=O)N1CCCc2cc(C(C)C)ccc21 | 39.7%
Cc1ccc(C(=O)N2CC[C@@]3(O)CCCC[C@H]3C2)cc1 | 56.3%
COc1cc(NCc2ccncc2)c(-c2nn[nH]n2)cc1OC | -34.6%
Cc1occc1CNC(=O)Nc1ccc2nc(N3CCOCC3)oc2c1 | 25.8%

Compound | INHIBITION
O=C(c1cnnn1-c1ccccc1)N1CCCC(c2ccn[nH]2)C1 (configuration not stated) | 12.9%
Cc1cnc(N2CCCC3(CCOCC3)C2)nc1 | -22.1%
Cc1cc(C2CCCN(Cc3nc(Cc4ccccc4)no3)C2)n[nH]1 (configuration not stated) | 79.7%
Fc1ccccc1-c1noc2c1CN(CCN1CCOCC1)CC2 | 34.5%
CCN1CCc2[nH]nc(C(=O)N3CCCC3C)c2C1 (configuration not stated) | -65.2%
OCc1cn(Cc2cccc(F)c2)nn1 | 28.5%
CC(C)n1ccc2c(C(=O)NC3CN4CCC3CC4)cccc21 (configuration not stated) | 50.8%
Cc1cnc(C(=O)N2C[C@H]3CN(Cc4nccs4)C[C@H]3C2)cn1 | 81.5%
CCOCCC(=O)NCC(C)c1ccsc1 (configuration not stated) | 32%
O=C(NC1CCc2nccn2C1)c1ccc(NC2CC2)nc1 (configuration not stated) | 7.58%
N#Cc1ccc(N2CCC(OC3CCOCC3)CC2)cc1Cl | 57%
CN1CC(=O)N(C2CCNCC2)Cc2c(NC3CCC3)ncnc21 | -13%
CC(O)CN1CCc2onc(-c3ccccc3F)c2C1 (configuration not stated) | -10.9%
Cc1nn(C)cc1-c1ccnc(N(C)Cc2ccoc2)n1 | 51.8%
NC(=O)NC(=O)CNC1(c2ccc(Cl)cc2)CCC1 | -24.2%
CSCC[C@H](NC(C)=O)c1nc(CC(C)C)n[nH]1 | -24.7%
Cc1noc(CN2C[C@@H]3CC[C@H]2CN(C2Cc4ccccc4C2)C3)n1 | 30.9%
Cn1ccc(C(=O)N2CCCC2c2cc[nH]n2)n1 (configuration not stated) | 21.925%
Cc1ccc(OCc2nc(CNCCn3cccn3)cs2)cc1 | -24.1%
Cc1cnn(C2CN(CCCOc3ccc(C#N)cc3)C2)c1 | 49%
COc1cc(CNCC(O)c2ccc(F)cc2F)cc2c1OCO2 (configuration not stated) | 0.914%
CCCOc1ccc2c(c1)OCC(C(=O)NC(C)Cn1cccn1)=C2 (configuration not stated) | 30.9%

Compound | INHIBITION
Cc1cnn(CC2CCCN2c2ccc(C#N)cn2)c1 (configuration not stated) | -16%
CN(C)C(=O)c1n[nH]c2c1CN(CC1CCC1)C2 | 30.5%
Cc1cnn(C2CN(CCOc3ccccc3C#N)C2)c1 | 58.8%
COc1ccccc1CN(CC1CCCO1)C(=O)c1ccc(F)cn1 (configuration not stated) | 5.23%
O=C1CC[C@H](C(=O)N(CCc2ccccc2)C2CCOC2)N1 (some centres not stated) | 55%
CCCC1(CO)CCCN(c2ncccc2F)C1 (configuration not stated) | -29.9%
Cc1cc(C(=O)NCC(F)(F)F)c2c(C3CCNCC3)noc2n1 | 64%
CC[C@H](C)[C@@H](CO)NC(C)Cc1ccc(F)cc1 (some centres not stated) | 8.24%
O=C(c1cn(-c2cccc(Cl)c2F)nn1)N1CCCSCC1 | -134%
Cn1cc(CN2C[C@@H]3CCCO[C@@H]3[C@H](N3CCCC3=O)C2)cn1 | -3.51%
CCN1CCN(S(=O)(=O)c2cc(C)c(C)cc2Br)CC1 | 66.5%
CC(=O)N1CCCC(c2ncncc2-c2ccncc2)C1 (configuration not stated) | 26.8%
COCC(=O)N1CCC(O)(CN2CCN(c3ccccc3)CC2)C1 (configuration not stated) | 39.7%
Cc1nc2ccccc2c(=O)n1CCC(=O)N1CCCC1 | 17.36%
O=C(c1ccc(CN2CCCCC2)cc1)N1Cc2cnn(CCO)c2C1 | 30.3%
O=C(NCC(O)Cc1ccccc1)c1ccc2[nH]c(=O)[nH]c2c1 (configuration not stated) | 43.9%
Cc1cnn(CC2CCCN2Cc2coc(-c3ccccc3)n2)c1 (configuration not stated) | -14.2%
CCc1cc(CNC(=O)NCc2ccc(N3CCCCC3)cc2)on1 | 51.1%
N#Cc1c(N2CCOCC2)nsc1-c1cccnc1 | -31.3%
CN(C)c1ncnc2c1CCN(C(=O)c1sccc1S(N)(=O)=O)C2 | -9.18%
Cc1ccc(CNCc2cc(Br)c3c(c2)OCO3)cc1 | 45.4%
CN(C)C(=O)c1cc2ncc(C(=O)NC3CCCC3)cc2n1C | -71.5%

Compound | INHIBITION
Cn1ccc2c(C(=O)NC3CN4CCC3CC4)cccc21 (configuration not stated) | 32.2%
c1ccc2c(N3CCCCC3Cn3cncn3)ncnc2c1 (configuration not stated) | -11.1%
COc1c(Br)c(CC2CC(CO)=NO2)c(Br)c2c1OCO2 (configuration not stated) | 42.4%
O=C(c1cncc(F)c1)N1CCC(c2ncc[nH]2)CC1 | 31.2%
c1ccc(CCc2noc(CN3CCC(N4CCSCC4)CC3)n2)cc1 | 7.97%
CSCC(=O)N1C[C@@H]2CC[C@H]1CN(C1Cc3ccccc3C1)C2 | -69.3%
COc1ccccc1OCC(=O)NS(=O)(=O)c1cccnc1 | 29.8%
COc1ccc(C(=O)C2CCCN(Cc3ccncc3)C2)c(OC)c1 (configuration not stated) | -3.1%
CC1(C)CN(C(=O)c2occc2COc2cccc(C#N)c2)CCO1 | -10.8%
COCC1CN(c2ccc(C#N)c(Cl)c2)CCO1 (configuration not stated) | 96.1%
O=C(c1cn(-c2ccccc2Cl)nn1)N1CCSCC1 | -28.8%
COc1ccc(C(=O)C2CCCN(Cc3ccon3)C2)c(OC)c1 (configuration not stated) | 47.7%
Cc1ccc(CN(C)C(=O)Cn2nc(-c3ccc(F)cc3)oc2=O)cc1 | 30.8%
O=C1CCC2(CCOC2)CN1CCCOc1cccnc1 (configuration not stated) | -0.897%
Cc1nc(C)c(CCNC(Cc2ccncc2)C(F)(F)F)s1 (configuration not stated) | 48.5%
CS(=O)(=O)NC(=O)c1ccn(-c2cccc(Br)c2)n1 | 16.3%
O=C(CCC(=O)N1CCC(c2noc3cc(F)ccc23)CC1)NC1CC1 | 10.5%
Cc1noc(CCNC(=O)NCc2ccc(N3CCCCC3)cc2)n1 | -95.7%
Cc1[nH]/c(=N\C(=O)c2csc(NC3CCCC3)n2)sc1C | 83.8%
CN(C)S(=O)(=O)c1ccc(CNC(=O)C2CC(=O)N(C(C)(C)C)C2)cc1 (configuration not stated) | -3.305%
CN(Cc1ccncc1)C(=O)[C@H]1CSCN1C(=O)OC(C)(C)C | -12.1%
Cc1nc2cc(C(=O)N(CCC#N)CC3CCCO3)ccc2[nH]1 (configuration not stated) | -0.371%

Compound | INHIBITION
COc1c(NS(=O)(=O)c2ccc(F)c(C)c2)c(C)nn1C | 29.6%
Cc1ccc(C(CNCc2cnn(C(C)C)c2)N2CCOCC2)s1 (configuration not stated) | -48.2%
Cc1nc(CN(C)C(=O)CN(C)C)nc2c1CCC(=O)N2CCC(C)C | 7.43%
CN(Cc1ccc(Cl)s1)C(=O)Cn1nc(-c2ccc(F)cc2)oc1=O | 66.1%
Cc1nn(-c2ccccc2)c2c1C(c1ccc(C(=O)O)cc1)CC(=O)N2 (configuration not stated) | 32.7%
Cc1ccc(CN(Cc2cc(C)no2)C2CC2)cc1 | 53.2%
O=C(NCC(F)F)c1ccc(S(=O)(=O)NCCc2cn[nH]c2)cc1 | 35.8%
Fc1cnc(N2CCC3(CC2)CN(Cc2ccccn2)CCO3)nc1 | -3.51%
CCc1noc(CN2CCC(c3ccnn3CCO)CC2)n1 | -19.4%
CCOC(=O)c1sc2ccsc2c1CNC(=O)COC | 19.933%
Cc1ccc(-c2cc(CN3CCOC(Cn4cncn4)C3)on2)cc1 (configuration not stated) | 24.6%
COCC(C)(C#N)NC(=O)c1cn(-c2cccc(Cl)c2F)nn1 (configuration not stated) | 55.6%
CC(NC(=O)c1ccc(Cl)cc1)c1nnc(SCC(N)=O)n1C (configuration not stated) | 12.315%
Cc1nc(NCC23CCCN2CCC3)cc(C2CCCNC2)n1 (configuration not stated) | -71.1%
CN(C(=O)c1cccc(NCc2cccs2)c1)C(C1CC1)C1CC1 | 64.8%
Cc1ccc(F)c2c1CCCN2Cc1cc(=O)n(C)c(=O)n1C | 38.8%
Cc1ccc(C(CNCc2cccn2C)N2CCOCC2)s1 (configuration not stated) | 38%
O=C(NCc1cncc2c1CCN(C1CCOCC1)C2)c1ccco1 | 61.3%
Cc1noc(C(C)N2CCN(Cc3nnc(C4CC4)o3)CC2)n1 (configuration not stated) | -19.6%
